The supplement of paper PMC8728848
Many of the other results were omitted from the sample, so the strongest signals are more common in it than they were.

How the values were obtained:
Experiment in all cases: glycan array binding signal (z-score within array); higher = stronger binding
Settings in all cases: glycan notation: IUPAC condensed, linker removed
[1] = molecular target: Fuc(a1-2)Gal(b1-3)GalNAc(a1-3)[Fuc(a1-2)]Gal(b1-4)GlcNAc
How it was run: (§1)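 Columns mapping to the same glycan were averaged after glycan names were converted to IUPAC-condensed notation. The data come from 3228 arrays in the Consortium for Functional Glycomics database, limited to those with an available protein sequence. Binding is reported as a within-array Z-score averaged across arrays of one protein sequence and across linkers.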

[2] = molecular target: Fuc(a1-2)Gal(b1-3)GalNAc(b1-3)Gal(a1-4)Gal(b1-4)Glc
How it was run: as §1

[3] = molecular target: Fuc(a1-2)Gal(b1-3)GlcNAc(b1-2)Man(a1-3)[Fuc(a1-2)Gal(b1-3)GlcNAc(b1-2)Man(a1-6)]Man(b1-4)GlcNAc(b1-4)[Fuc(a1-6)]GlcNAc
How it was run: as §1

[4] = molecular target: Fuc(a1-2)Gal(b1-4)GlcNAc(b1-6)GalNAc
How it was run: as §1

[5] = molecular target: Fuc(a1-2)Gal6S(b1-4)Glc
How it was run: as §1

[6] = molecular target: Fuc(a1-2)[Gal(a1-3)]Gal(b1-4)GlcNAc(b1-3)GalNAc
How it was run: as §1

[7] = molecular target: Fuc(a1-3)[Gal(b1-4)]GlcNAc6S
How it was run: as §1

[8] = molecular target: Fuc(a1-4)GlcNAc
How it was run: as §1

[9] = molecular target: Gal(a1-3)Gal(b1-3)GlcNAc
How it was run: as §1

[10] = molecular target: Gal(a1-3)Gal(b1-4)[Fuc(a1-3)]GlcNAc
How it was run: as §1

[11] = molecular target: Gal(a1-3)Gal(b1-4)[Fuc(a1-3)]GlcNAc(b1-2)Man(a1-3)[Gal(a1-3)Gal(b1-4)[Fuc(a1-3)]GlcNAc(b1-2)Man(a1-6)]Man(b1-4)GlcNAc(b1-4)GlcNAc
How it was run: as §1

[12] = molecular target: Gal(a1-3)[Gal(a1-4)]Gal(b1-4)GlcNAc
How it was run: as §1

[13] = molecular target: Gal(a1-4)Gal(b1-4)Glc
How it was run: as §1

[14] = molecular target: Gal(b1-3)Gal
How it was run: as §1

[15] = molecular target: Gal(b1-3)GalNAc(b1-3)Gal(a1-4)Gal(b1-4)Glc
How it was run: as §1

[16] = molecular target: Gal(b1-3)GalNAc(b1-4)[Neu5Ac(a2-3)]Gal(b1-4)Glc
How it was run: as §1

[17] = molecular target: Gal(b1-3)GlcNAc(b1-3)GalNAc
How it was run: as §1

[18] = molecular target: Gal(b1-3)[Neu5Ac(a2-6)]GalNAc
How it was run: as §1

[19] = molecular target: Gal(b1-3)[Neu5Ac(a2-6)]GlcNAc(b1-4)Gal(b1-4)Glc
How it was run: as §1

[20] = molecular target: Gal(b1-3)[Neu5Ac(b2-6)]GalNAc
How it was run: as §1

[21] = molecular target: Gal(b1-4)GlcNAc(b1-2)Man(a1-3)[Gal(b1-4)GlcNAc(b1-2)Man(a1-6)]Man(b1-4)GlcNAc(b1-4)GlcNAc
How it was run: as §1

[22] = molecular target: Gal(b1-4)GlcNAc(b1-2)Man(a1-6)[GlcNAc(b1-2)Man(a1-3)]Man(b1-4)GlcNAc(b1-4)GlcNAc
How it was run: as §1

[23] = molecular target: Gal(b1-4)GlcNAc(b1-3)Gal(b1-4)GlcNAc(b1-3)Gal(b1-4)GlcNAc(b1-3)Gal(b1-4)GlcNAc(b1-3)Gal(b1-4)GlcNAc(b1-3)Gal(b1-4)GlcNAc(b1-2)Man(a1-3)[Gal(b1-4)GlcNAc(b1-3)Gal(b1-4)GlcNAc(b1-3)Gal(b1-4)GlcNAc(b1-3)Gal(b1-4)GlcNAc(b1-3)Gal(b1-4)GlcNAc(b1-3)Gal(b1-4)GlcNAc(b1-2)Man(a1-6)]Man(b1-4)GlcNAc(b1-4)GlcNAc
How it was run: as §1

[24] = molecular target: Gal(b1-4)GlcNAc(b1-3)[Gal(b1-4)GlcNAc(b1-6)]Gal(b1-4)GlcNAc
How it was run: as §1

[25] = molecular target: Gal(b1-4)GlcNAc(b1-6)GalNAc
How it was run: as §1

[26] = molecular target: Gal(b1-6)Gal
How it was run: as §1

[27] = molecular target: Gal3S(b1-3)[Fuc(a1-4)]GlcNAc
How it was run: as §1

[28] = molecular target: Gal3S4S(b1-4)GlcNAc
How it was run: as §1

[29] = molecular target: Gal3S6S(b1-4)GlcNAc
How it was run: as §1

[30] = molecular target: Gal6P(b1-4)GlcNAc
How it was run: as §1

B1: DCIR1 (Mus musculus), Q9QZ15 (protein)
chain: MASEITYAEVKFKNESNSLHTYSESPAAPREKPIRDLRKPGSPSLLLTSLMLLLLLLAITFLVAFIIYFQKYSQLLEEKKAAKNIMHNELNCTKSVSPMEDKVWSCCPKDWRLFGSHCYLVPTVSSSASWNKSEENCSRMGAHLVVIQSQEEQDFITGILDTHAAYFIGLWDTGHRQWQWVDQTPYEESITFWHNGEPSSGNEKCATIIYRWKTGWGWNDISCSLKQKSVCQMKKINL
- glycan array binding signal (z-score) [1]: 0.031
- glycan array binding signal (z-score) [2]: 3.31
- glycan array binding signal (z-score) [3]: 3.05
- glycan array binding signal (z-score) [4]: 3.97
- glycan array binding signal (z-score) [5]: 1.87
- glycan array binding signal (z-score) [6]: -0.604
- glycan array binding signal (z-score) [7]: 1.43
- glycan array binding signal (z-score) [8]: -0.807
- glycan array binding signal (z-score) [9]: 7.14
- glycan array binding signal (z-score) [10]: -0.171
- glycan array binding signal (z-score) [11]: 2.31
- glycan array binding signal (z-score) [12]: 3.21
- glycan array binding signal (z-score) [13]: 0.74
- glycan array binding signal (z-score) [14]: -0.894
- glycan array binding signal (z-score) [15]: 0.592
- glycan array binding signal (z-score) [16]: 2.65
- glycan array binding signal (z-score) [17]: -0.841
- glycan array binding signal (z-score) [18]: -0.767
- glycan array binding signal (z-score) [19]: 3.38
- glycan array binding signal (z-score) [20]: -0.696
- glycan array binding signal (z-score) [21]: -0.217
- glycan array binding signal (z-score) [22]: 0.904
- glycan array binding signal (z-score) [23]: -0.907
- glycan array binding signal (z-score) [24]: -0.693
- glycan array binding signal (z-score) [25]: 1.01
- glycan array binding signal (z-score) [26]: -0.786
- glycan array binding signal (z-score) [27]: -0.369
- glycan array binding signal (z-score) [28]: -0.376
- glycan array binding signal (z-score) [29]: 0.218
- glycan array binding signal (z-score) [30]: -0.489
